# Reference: PubChem BioAssay (NCATS)
# “And” between values parts separate entries of the source, which are not always exact repeats. Equal values may be shown once. Results filed as inconclusive are left out. A call without a number means that no potency is given here. Unmarked numbers belong to inactive results. The source made the active and inactive calls. Calls come from the whole dose curve; as a rule, active = well fitted curve in the direction sought with a large enough effect; inconclusive = small, poorly fitted or top-dose-only effect, or another doubt; inactive = no such curve, though single readings can be large; an effect the other way counts as inactive or inconclusive. Numbered stars: 1 amine (or outer) side, 2 acyl side, 3 side chain; on linkers, the order of the positions; unused ones are H or OH. Bridge positions count the residues as written; N and C are the ends. Square brackets hold non-standard residues; d marks the D form. Peptide text beside a SMILES is read from it. I, II: the chains in the order shown. Actinocin(9to1) = Cc1c2oc3c(C)ccc(C(=O)[*:1])c3nc-2c(C(=O)[*:2])c(N)c1=O; NMeV = CN[CH](C(=O)O)C(C)C; Sar = CNCC(=O)O
# Experiments:
# [1] = Viability qHTS for spleen associated tyrosine kinase inhibitor (SYKi) naive MV4-11 cells (AID 1963823); note: nearly all actives have a fitted effect of over 40% in size
# Summary of the method: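 Seeding of 500 SYKi-naive MV4-11 cells per well onto pre-dispensed compounds preceded a 72 hr incubation at 37 C. Luminescent CellTiter-Glo signal, read after 10 min at room temperature, reflected viable cells.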
# [2] = Viability qHTS for spleen associated tyrosine kinase inhibitor (SYKi) drug resistant MV4-11 cells (AID 1963824); note: nearly all actives have a fitted effect of over 35% in size
# Summary of the method: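 CellTiter-Glo luminescence, read 10 min after reagent addition, reports viability after a 72 hr compound exposure. Cells are an MV4-11 line made resistant to SYK inhibition, seeded at 500 per well onto compound-containing plates.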
# [3] = Quantitative highthroughput screen to assess conditional lethalithy of NOMO1 cells grown in RPMI1640 with untreated serum (RPMI+s) (AID 1963876); note: nearly all actives have a fitted effect of over 35% in size
# Summary of the method: (§1)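 Each medium arm—HPLM with 10% dialyzed FBS, or RPMI1640 with 5 mM glucose and 10% untreated or dialyzed FBS—was screened against an 11-point, 3-fold compound titration for 48 h at 37 °C, with CellTiter-Glo luminescence as endpoint.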
# [4] = Quantitative highthroughput screen to assess conditional lethalithy of NOMO1 cells grown in RPMI1640 with dialyzed fetal bovine serum (RPMI+ds) (AID 1963877); note: nearly all actives have a fitted effect of over 30% in size; for Viability: series mostly up to about 46 µM
# Summary of the method: as §1
# [5] = Quantitative highthroughput screen to assess conditional lethalithy of P12 Ichikawa cells grown in Human Plasma-Like Medium with dialyzed fetal bovine serum (HPLM+ds) (AID 1963879); conditions: Potency: viability; note: nearly all actives have a fitted effect of over 35% in size; for Viability: series mostly up to about 46 µM
# Summary of the method: as §1
# [6] = Quantitative highthroughput screen to assess conditional lethalithy of P12 Ichikawa cells grown in RPMI1640 with untreated serum (RPMI+s) (AID 1963881); conditions: Potency: viability; note: nearly all actives have a fitted effect of over 35% in size; for Viability: series mostly up to about 46 µM
# Summary of the method: as §1
# [7] = Quantitative highthroughput screen to assess conditional lethalithy of SEM cells grown in Human Plasma-Like Medium with dialyzed fetal bovine serum (HPLM+ds) (AID 1963882); note: nearly all actives have a fitted effect of over 35% in size; for Viability: series mostly up to about 46 µM
# Summary of the method: as §1
# [8] = Quantitative highthroughput screen to assess conditional lethalithy of SEM cells grown in RPMI1640 with dialyzed fetal bovine serum (RPMI+ds) (AID 1963884); note: nearly all actives have a fitted effect of over 35% in size; for Viability: series mostly up to about 46 µM
# Summary of the method: as §1
# [9] = Quantitative highthroughput screen to assess conditional lethalithy of SEM cells grown in RPMI1640 with unreated serum (RPMI+s) (AID 1963883); note: nearly all actives have a fitted effect of over 35% in size
# Summary of the method: as §1
# [10] = Cellular viability qHTS for adrenocortical cancer (ACC) cell line SW-13 (AID 1963989); conditions: SW-13 ACC cells viability, CellTiter-Glo, 48 h; activity (max response): hits give low values; note: nearly all actives have a fitted effect of over 65% in size;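 for activity (max response): cells grown in serum-free medium with ITS supplement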
# Summary of the method: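 IC50 and maximal-response values come from four-parameter logistic fits of titration data. SW-13 cells in serum-free medium received compounds (up to 46 uM final) for 48 h before CellTiter-Glo luminescence.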
# [11] = Cellular viability qHTS for adrenocortical cancer (ACC) cell line NCI-H295R (AID 1963990); note: nearly all actives have a fitted effect of over 60% in size
# Summary of the method: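 Adrenocortical carcinoma cells, suspended at 300 000 cells/mL in serum-free DMEM plus ITS, rested overnight before pin transfer of compound. After two days' incubation, ATP-dependent luminescence was recorded and curve-fitted.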
# [12] = Quantitative highthroughput screen to assess conditional lethalithy of P12 Ichikawa cells grown in RPMI1640 with dialyzed fetal bovine serum (RPMI+ds) (AID 1963880); conditions: Potency: P12-Ichikawa viability; note: nearly all actives have a fitted effect of over 35% in size
# Summary of the method: as §1
# Potency is the fitted concentration of half-maximal effect.
Compound,Potency [1],Potency [2],Potency [3],Potency [4],Potency [5],Potency [6],Potency [7],Potency [8],Potency [9],Potency [10],Potency [11],Potency [12],activity (max response) [10]
O=C1Cc2cc(CCN3CCN(c4nsc5ccccc45)CC3)c(Cl)cc2N1,11.9 µM (active) and 9.2 µM (active),3.35 µM (active) and 4.11 µM (active),inactive,inactive,inactive,inactive,inactive,inactive,,,,,
CCN1CCN(CC(=O)Nc2ccc(-c3cccc4c(=O)cc(N5CCOCC5)oc34)c3sc4ccccc4c23)CC1,422 nM (active) and 407 nM (active),422 nM (active) and 723 nM (active),4.18 µM (active),3.72 µM (active),inactive,,,1.32 µM (active),1.05 µM (active),9 µM (active),7.15 µM (active),,
COc1ccc(OC)c(-c2nnc3ccc(-c4ccc(OC)c(O[C@@H]5CCOC5)c4)nn23)c1,2.63 µM (active),2.95 µM (active),inactive,inactive,inactive,,,,,5.01 µM (active),0.501 µM (active),,
CC(C)=CC[C@@H](O)C1=CC(=O)c2c(O)ccc(O)c2C1=O,5.25 µM (active),2.63 µM (active),1.66 µM (active),2.09 µM (active),9.35 µM (active),10500 nM (active),inactive,,,,,,
NCC(=O)Nc1ccc(-n2nc(C(F)(F)F)cc2-c2ccc3c(ccc4ccccc43)c2)cc1,5.8 µM (active) and 5.9 µM (active),2.91 µM (active) and 4.68 µM (active),inactive,9.35 µM (active),2.96 µM (active),,inactive,,inactive,,,2.96 µM (active),
COc1ccc2c(c1)c(CC(=O)O)c(C)n2C(=O)c1ccc(Cl)cc1,inactive,inactive,inactive,inactive,inactive,inactive,inactive,inactive,inactive,,inactive,inactive,-9.65% and -2.21%
CC[C@@H]1C(=O)N(C)c2cnc(Nc3ccc(C(=O)NC4CCC(N5CCN(CC6CC6)CC5)CC4)cc3OC)nc2N1C(C)C (some centres undefined),0.0206 µM (active),23.1 nM (active) and 9.2 nM (active) and 16.6 nM (active),0.0935 µM (active),0.0743 µM (active),0.0332 µM (active),74.3 nM (active),29.6 nM (active),0.059 µM (active),0.0833 µM (active),,,,
CC1(C)O[C@H]2CC(=O)OC[C@]23[C@H]2CC[C@@]4(C)[C@H](c5ccoc5)OC(=O)[C@H]5O[C@]54[C@]2(C)C(=O)C[C@@H]13,inactive,inactive,inactive,inactive,inactive,inactive,inactive,inactive,,,inactive,inactive,7.85%
Cc1ncc([N+](=O)[O-])n1CC(C)O (centres undefined),inactive,inactive,inactive,inactive,inactive,inactive,,,,,inactive,inactive,-11%
CC(=O)N(O)CCCCCNC(=O)CCC(=O)N(O)CCCCCNC(=O)CCC(=O)N(O)CCCCCN,6.61 µM (active),5.9 µM (active),0.0186 µM (active),0.0831 µM (active),0.0047 µM (active),58.8 nM (active),,,,28.2 µM (active),,0.0741 µM (active),
NCCCC(N)(C(=O)O)C(F)F (centres undefined),inactive,inactive,inactive,inactive,inactive,inactive,inactive,inactive,inactive,,inactive,,1.41% and -0.581%
COc1cc(C(C)C)c2c(c1)S(=O)(=O)N(COc1cc(=O)n3cccc(OCCN4CCCCC4)c3n1)C2=O,20.9 µM (active),11.8 µM (active),inactive,inactive,inactive,inactive,inactive,inactive,inactive,,17.8 µM (active),,
"Cc1c2oc3c(C)ccc(C(=O)NC4C(=O)NC(C(C)C)C(=O)N5CCCC5C(=O)N(C)CC(=O)N(C)C(C(C)C)C(=O)OC4C)c3nc-2c(C(=O)NC2C(=O)NC(C(C)C)C(=O)N3CCCC3C(=O)N(C)CC(=O)N(C)C(C(C)C)C(=O)OC2C)c(N)c1=O (centres undefined) (I: TVP[Sar][NMeV] / II: TVP[Sar][NMeV]; ester I:1-I:C, II:1-II:C; linker I:N-II:N via Actinocin(9to1); configuration not given here)",0.0014 µM (active),0.001 µM (active),inactive,inactive,,inactive,inactive,inactive,,0.009 µM (active),0.802 µM (active),inactive,
